Screening results deposited in PubChem BioAssay by NMMLSC.
In the library only some 1.2% were active in any assay of this set; here they are far more common.
GSH fluor = compound fluorescence on glutathione beads, profiling panel, artefact control, biophysical, 488/530 nm, flow cytometry; 190,000 compounds, 0.25% hits; AID 1776, 2009; fluorescence (KMESF) at 10 µM; GSH beads flow cytometry, compound fluorescence 488/530 nm; stronger effect = higher value; in the data active = fluorescence above about 89;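 note: glutathione beads carrying GST-tagged Bcl family fusion proteins plus one bare bead set; values are compound well signal with DMSO vehicle wells as background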
Avidin bead fluor = green autofluorescence of compounds with avidin beads – biophysical, 488/530 nm, flow cytometry, artefact control, profiling panel; compound fluorescence 488/530 nm; stronger effect = higher value; AID 1775, 2009; fluorescence (KMESF) at 10 µM; 220,000 compounds, 0.38% hits; in the data active = fluorescence above about 47
RGS8-Gao = RGS8-Galphao binding modulators, primary screen, biochemical, multiplexed bead flow cytometry; Guanine nucleotide-binding protein G(o) subunit alpha (Homo sapiens), P09471; actives lie on both sides; response (percent of control binding), % at 10 µM; 220,000 compounds, 0.34% hits; AID 1423, 2008; in the data active = response below about 60% or above about 140%; inactive = in between;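 note: Galphao activated as the GDP aluminium fluoride complex binding bead-coupled RGS8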
Target sequence (P09471 whole entry, looked up): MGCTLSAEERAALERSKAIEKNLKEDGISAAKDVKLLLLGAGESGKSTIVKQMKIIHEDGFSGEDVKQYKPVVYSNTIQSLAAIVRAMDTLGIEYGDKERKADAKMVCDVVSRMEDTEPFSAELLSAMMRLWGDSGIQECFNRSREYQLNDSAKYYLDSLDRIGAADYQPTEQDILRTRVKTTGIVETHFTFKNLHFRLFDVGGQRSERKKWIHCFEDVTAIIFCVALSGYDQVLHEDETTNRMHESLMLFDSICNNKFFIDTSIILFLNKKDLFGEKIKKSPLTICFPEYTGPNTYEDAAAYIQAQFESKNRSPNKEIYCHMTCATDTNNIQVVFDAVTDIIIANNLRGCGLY
RGS7-Gao reg = RGS7-Galphao binding modulators, primary screen, biochemical, multiplexed bead flow cytometry; Guanine nucleotide-binding protein G(o) subunit alpha (Homo sapiens), P09471; actives lie on both sides; binding response (% of control), % at 10 µM; 220,000 compounds, 0.35% hits; AID 1439, 2008; in the data active = binding response below about 49% or above about 150%; inconclusive = no clear call, values can overlap the other calls; inactive = in between;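 note: fluorescent Galphao held in activated GDP-AlF4 state binding bead-coupled RGS7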
RGS16-Gao HTS = modulators of RGS16 binding to Galphao, primary screen, biochemical, human proteins, multiplexed bead flow cytometry. 220,000 compounds, 0.38% hits. Regulator of G-protein signaling 16 (Homo sapiens) + Guanine nucleotide-binding protein …. bead-based flow cytometry RGS16-Galphao binding, fluorescence; actives lie on both sides. AID 1441, 2008. binding response (% of control), % at 10 µM;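 note: Galphao activated by GDP with aluminum fluoride before binding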
Target sequence (O15492 whole entry, looked up): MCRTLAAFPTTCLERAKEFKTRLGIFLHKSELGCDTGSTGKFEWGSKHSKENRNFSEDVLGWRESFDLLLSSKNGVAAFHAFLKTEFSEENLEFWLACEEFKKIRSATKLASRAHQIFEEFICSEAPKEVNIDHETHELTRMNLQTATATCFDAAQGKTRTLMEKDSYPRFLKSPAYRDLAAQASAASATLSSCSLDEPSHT
Target sequence (P09471 whole entry, looked up): as the sequence (P09471 whole entry, looked up) above
RGS4-Gao reg = modulators of RGS4 binding to Galphao, primary screen, biochemical, multiplexed bead flow cytometry. actives lie on both sides. binding response (% of control), % at 10 µM. 220,000 compounds, 0.33% hits; in the data active = binding response below about 49% or above about 150%; inactive = in between;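 note: fluorescent Galphao activated with aluminum fluoride binding bead-coupled RGS4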
RGS-Gao = modulators of RGS–Galpha-o binding, primary screen, biochemical, multiplexed beads, flow cytometry, RGS4/7/8/16/19. shares compounds with RGS16-Gao HTS. multiplexed bead flow cytometry. RGS4–Galpha-o binding response, % at 10 µM. 1,600 compounds, 99% hits. AID 1504, 2009;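 note: fluorescently labeled Galpha-o bound to GDP with aluminium fluoride binding biotinylated RGS beads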
Avidin counter = disruption of biotin probe capture by avidin, counter-screen for RGS protein interaction modulators, biochemical, flow cytometry, bead-based; shares compounds with RGS16-Gao HTS; streptavidin beads, fluorescein-biotin binding; inhibition, % at 10 µM; 1,700 tested, under 10 active;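 active = inhibition above 50%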;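 note: median green fluorescence of gated singlet beads compared with DMSO control wells; 0% = DMSO wells and 100% = complete loss of bead fluorescence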
RGS8-Gao single = RGS8-Galphao binding modulators, confirmation, biochemical, multiplexed bead flow cytometry, single concentration; shares compounds with RGS16-Gao HTS; bead-based flow cytometry RGS8-Galphao binding, fluorescence; actives lie on both sides; binding response (% of control), % at 10 µM; 1,700 compounds, 3% hits; AID 1836, 2009; in the data active = binding response below about 72% or above about 130%; inactive = in between;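 note: Galphao activated as GDP AlF4 complex before binding bead RGS8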
RGS7-Gao single = RGS7-Galphao binding modulators, confirmation, biochemical, multiplexed bead flow cytometry, single concentration | AID 1837, 2009 | shares compounds with RGS16-Gao HTS | response (percent of control binding), % at 10 µM | bead-based flow cytometry RGS7-Galphao binding; actives lie on both sides | 1,700 compounds, 7.8% hits; in the data active = response below about 75% or above about 130%; inactive = in between;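 note: fluorescent Galphao activated with GDP and aluminum fluoride binding bead-coupled RGS7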
RGS16-Gao single = modulators of RGS16-Galphao protein binding, confirmation, biochemical, single concentration, multiplexed bead flow cytometry; shares compounds with RGS16-Gao HTS; bead-based flow cytometry; actives lie on both sides; response (% of control binding), % at 10 µM; 1,700 compounds, 4% hits; AID 1838, 2009; in the data active = response below about 74% or above about 130%; inactive = in between;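 note: Galphao activated as the GDP aluminium fluoride complex binding bead-coupled RGS16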
RGS4-Gao confirm = modulators of RGS4-Galphao protein binding, confirmation, biochemical, single concentration, multiplexed bead flow cytometry; 1,700 compounds, 4% hits; shares compounds with RGS16-Gao HTS; AID 1840, 2009; binding response (% of control), % at 10 µM; actives lie on both sides; in the data active = binding response below about 74% or above about 130%; inactive = in between
RGS19-Gao single = regulators of RGS19-Galphao binding, confirmation, biochemical, single point, multiplexed bead flow cytometry. shares compounds with RGS16-Gao HTS. bead-based flow cytometry RGS19-Galphao binding; actives lie on both sides. response (percent of control binding), % at 10 µM. 1,700 compounds, 5% hits. AID 1841, 2009; in the data active = response below about 50% or above about 160%; inactive = in between;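 note: 100% = no compound control and 0% = blank background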
The depositor's hits bear a star; i = inactive; ? = inconclusive; / = no result given; [ ] = dose if it differs, or a comment. Unless noted, the rule behind the calls is not given here.

SMILES | GSH fluor | Avidin bead fluor | RGS8-Gao | RGS7-Gao reg | RGS16-Gao HTS | RGS4-Gao reg | Avidin counter | RGS8-Gao single | RGS7-Gao single | RGS16-Gao single | RGS4-Gao confirm | RGS19-Gao single | others
Oc1ccc(N2CCN(C(c3cccnc3)c3nnnn3Cc3ccccc3)CC2)cc1 (stereo unspecified) | 29 | -4 | 8.1* | -9.4* | -26* | -26* | 0 | 88 | 99 | 91 | 97 | 77
COc1ccc(NC(=O)NCCCN2CCN(c3cc(C)ccc3C)CC2)cc1 | 17 | 6 | 103 | 100 | 101 | 105 | / | / | / | / | / | /
CCC(=O)NC(c1ccc(C)cc1)c1cc([N+](=O)[O-])c2cccnc2c1O (stereo unspecified) | 9 | 1 | 58* | 72 | 13 | 68 | 0 | 89 | 89 | 85 | 95 | 42* | RGS-Gao=68*
Cc1cc(N)ccc1N1CCCC1 | 0 | 1 | 54* | 50 | 39 | 58 | / | / | / | / | / | / | RGS-Gao=58*
COc1cc(OC)cc(C(=O)NNC(=S)NC2CC2)c1 | 21 | 8 | 101 | 109 | 104 | 103 | / | / | / | / | / | /
Cc1cnn(Cc2cccnc2)c1N | / | 6 | 103 | ? | 103 | 100 | / | / | / | / | / | /
CCOc1ccc(NS(=O)(=O)c2ccc3ncsc3c2)cc1 | 15 | 8 | 134 | 152*[activator] | 143 | 146 | 1 | 100 | 97 | 98 | 100 | 111 | RGS-Gao=146*
COc1ccc(CNC(N)=O)cc1OC | 52 | 12 | 102 | 103 | 102 | 101 | / | / | / | / | / | /
COc1cc(OC)c2c(c1)C(=O)c1cc(OC)cc(OC)c1C2=O | 13 | 35 | 103 | 100 | 102 | 99 | / | / | / | / | / | /
Oc1ccc(C=NC2CCCCC2)c(O)c1 | 12 | 8 | 111 | 106 | 118 | 110 | / | / | / | / | / | /
NS(=O)(=O)c1ccc(NC(=O)c2ccc(-c3ccccc3)cc2)cc1 | 57 | 10 | 100 | 100 | 101 | 98 | / | / | / | / | / | /
Cc1ccc(C)c(NC(=S)N/N=C2\CCc3ccccc32)c1 | / | 2 | 60 | ? | 47 | 45* | 0 | 97 | 96 | 98 | 97 | 113
COCCCNC(=O)c1c(NC(=O)C2COc3ccccc3O2)sc2c1CCCC2 (stereo unspecified) | 33 | 1 | 84 | 100 | 10 | 93 | / | / | / | / | / | /
CCOC(=O)c1cc(-c2cccs2)nc2c1c(C)nn2-c1ccccn1 | 11 | 8 | 114 | 105 | 158 | 105 | / | / | / | / | / | /
COc1ccc(OC)c2sc(NC(=O)C3=COCCO3)nc12 | 25 | 7 | 102 | 105 | 102 | 104 | / | / | / | / | / | /
CSCCC(NC(=O)c1cccc([N+](=O)[O-])c1)C(=O)O (stereo unspecified) | 13 | 15 | 115 | 113 | 187*[activator] | 106 | 0 | 100 | 99 | 100 | 98 | 91 | RGS-Gao=106*
S=c1nc(-c2sccc2OCc2ccc(Cl)cc2Cl)[nH][nH]1 | 11 | 11 | 95 | ? | 93 | 99 | / | / | / | / | / | /
CC1=NNC(=O)C1CC(=O)N/N=C/C=C/c1ccccc1 (stereo unspecified) | / | 9 | 101 | ? | 100 | 99 | / | / | / | / | / | /
Cc1ccc(NS(=O)(=O)c2ccc(C)c(C(=O)N3CCN(C)CC3)c2)cc1 | 4 | 3 | 80 | 80 | -37* | 69 | 1 | 98 | 98 | 102 | 97 | 107 | RGS-Gao=69*
O=C(NN1CC(=O)N(c2cc(Cl)cc(Cl)c2)CC1=O)c1cccs1 | / | 7 | 98 | ? | 98 | 100 | / | / | / | / | / | /
COCCCNC(=O)c1ccc2c3c(onc13)-c1ccccc1C2=O | / | 3 | 60 | ? | 31 | 43* | 0 | 69* | 64* | 68* | 94 | 42*
C=CCn1c(SCC(=O)c2[nH]c(C)c(C(=O)OCC)c2C)nc2scc(-c3ccc(OC)c(OC)c3)c2c1=O | 6 | 22 | 109 | 105 | 191*[activator] | 168*[activator] | 0 | 100 | 105 | 101 | 102 | 99
Cc1nc2ccccc2cc1C(=O)Nc1ccccc1Cl | 14 | 12 | 140 | 157*[activator] | 150 | 148 | 0 | 101 | 104 | 100 | 102 | 100 | RGS-Gao=148*
COc1ccccc1NC(=O)c1ccc(-n2cccn2)nc1 | 55 | 20 | 99 | 99 | 96 | 98 | / | / | / | / | / | /
CCOC(=O)Cc1cc(=O)c2cc(C)ccc2[nH]1 | / | 12 | 102 | ? | 102 | 102 | / | / | / | / | / | /
CCCOc1ccc(CNCCCOCC)cc1OC | 14 | 7 | 95 | 91 | 99 | 95 | / | / | / | / | / | /
O=C(NCc1ccccc1Cl)NCc1ccccc1Cl | / | 2 | 62 | ? | 46 | 43* | -1 | 103 | 103 | 107 | 99 | 109
CC(=O)c1cccc(NS(=O)(=O)c2ccc(N/C=C\C(=O)c3ccc(C)cc3)cc2)c1 | 12 | 25 | 90 | 264*[activator] | 114 | 138 | / | / | / | / | / | / | RGS-Gao=138*
